The values below come from PubChem BioAssay.

Calls of active or inactive are those of the source. Unless noted, how the calls were made is not given here.

Experiment [1] can be described thus: HepG2 liver cancer cell viability effects, profiling panel, resazurin fluorescence, 24 h, PK04 Diversity Set (AID 1172). The note with it: higher = more signal. (The colour change of resazurin is a common sign of viable cells or microbes.)
Experiment [2] is described as follows: basal S. cerevisiae growth modulation, no modifier, primary screen, OD600, strain BY4716, 24 h, basal condition (AID 1173). The following applies: OD600, 24 h, higher = more signal, called active from +8 up or from −8 down.
Experiment [3] can be described thus: MM1S myeloma cell viability, profiling panel, resazurin fluorescence, basal, 24 h, PK04 Diversity Set (AID 1174).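 Further: MM1S multiple myeloma cell line.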 The note with it: higher = more signal, called active from +8 up or from −8 down.
Experiment [4] has as its target Dihydroorotate dehydrogenase (quinone), mitochondrial (Plasmodium falciparum (isolate 3D7)) (UniProt Q08210). Description: PfDHODH enzyme inhibitors, primary screen, biochemical, C-terminal His tag, absorbance 600 nm (AID 1175).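 Further: recombinant parasite enzyme with a five histidine tag at its C terminus.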 The following applies: DCIP absorbance 600 nm, higher = more signal, called active from +8 up or from −8 down.
Experiment [5] in a line: P. aeruginosa biofilm formation inhibitors, primary screen, strain PAO1, LB-PBS medium, absorbance 600 nm (AID 1176). The note with it: P. aeruginosa PAO1 growth/biofilm, A600, 12 h; higher = more signal.
A short description of experiment [6]: S. cerevisiae RM11-1a growth modifiers, primary screen, strain RM11-1a, OD600, basal, 24 h (AID 1177).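 Further: cultures grown under basal conditions with no added stressor.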 The following applies: OD600, 24 h, higher = more signal, called active from +8 up or from −8 down.
Experiment [7] can be described thus: E. coli acrAB mutant growth effects, primary screen, E. coli filamentation inducers, strain DRC39, OD650, 24 h (AID 1178).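 Further: growth measured as culture turbidity by optical density at 650 nm.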 The following applies: higher = more signal, called active from +8 up or from −8 down.
A short description of experiment [8]: E. coli acrAB mutant growth effects, primary screen, E. coli filamentation inducers, strain DRC39, OD650, 48 h (AID 1179).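 Further: screen aims at cell division blockers that make cells filament.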 The note with it: E. coli DRC39 delta-acrAB growth, higher = more signal, called active from +8 up or from −8 down.
A short description of experiment [9]: RPMI8226 myeloma cell viability, profiling panel, resazurin fluorescence, basal, 24 h, PK04 Diversity Set (AID 1180).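 Further: RPMI8826 multiple myeloma cell line at 5000 cells per well.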 The note with it: higher = more signal.
For experiment [10], the target named is E3 ubiquitin-protein ligase XIAP (Homo sapiens) (UniProt P98170). The experiment in a line: XIAP binders, primary screen, biophysical, small-molecule microarray, fluorescence 635 nm (AID 1181).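 Further: score merges 667 nm emission and signal to noise over triplicate slides.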 The note with it: small-molecule microarray binding, higher = more signal.
Experiment [11] deals with XIP peptide (Xip251-270) binding. Description: small-molecule binders of XIP peptide, primary screen, biochemical, small-molecule microarray, fluorescence 635/667 nm, 0.1 µg/mL protein (AID 1182). The note with it: fluorescent protein binding, 635 nm, higher = more signal, called active from +8 up or from −8 down.
In experiment [12] the test system is XIP peptide (Xip251-270). Description: small-molecule binders of XIP peptide, primary screen, biochemical, small-molecule microarray, fluorescence 635/667 nm, 0.5 µg/mL protein (AID 1183). The note with it: small-molecule microarray binding, fluorescence 635 nm; higher = more signal.
The nature of experiment [13]: Plasmodium falciparum growth inhibition, primary screen, strain 3D7, DAPI fluorescence, 100 nL (AID 1184).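 Further: parasites grown inside human red blood cells in medium with human serum.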 The note with it: P. falciparum 3D7 growth, 3 d, higher = more signal.
Experiment [14] concerns the target Homeobox protein Hox-A13 (Mus musculus) (UniProt Q62424). Description: inhibitors of HoxA13-DNA binding, primary screen, biochemical, fluorescence polarization, labeled oligonucleotide (AID 1185). The following applies: 15 min, higher = more signal, called active from +8 up or from −8 down.
Experiment [15] is described as follows: inhibitors of hydroxyurea-induced Chk1 phosphorylation, primary screen, imaging, HeLa, phospho-Chk1 antibody, percent positive cells (AID 1186). The note with it: hydroxyurea-induced phospho-Chk1 immunofluorescence imaging, higher = more signal.
The nature of experiment [16]: inhibitors of hydroxyurea-induced Chk1 phosphorylation, primary screen, imaging, HeLa, phospho-Chk1 nuclear intensity (AID 1187). The following applies: hydroxyurea-induced phospho-Chk1 immunofluorescence imaging, higher = more signal.

Homeobox protein Hox-A13 (Mus musculus), sequence (Q62424 whole entry, looked up): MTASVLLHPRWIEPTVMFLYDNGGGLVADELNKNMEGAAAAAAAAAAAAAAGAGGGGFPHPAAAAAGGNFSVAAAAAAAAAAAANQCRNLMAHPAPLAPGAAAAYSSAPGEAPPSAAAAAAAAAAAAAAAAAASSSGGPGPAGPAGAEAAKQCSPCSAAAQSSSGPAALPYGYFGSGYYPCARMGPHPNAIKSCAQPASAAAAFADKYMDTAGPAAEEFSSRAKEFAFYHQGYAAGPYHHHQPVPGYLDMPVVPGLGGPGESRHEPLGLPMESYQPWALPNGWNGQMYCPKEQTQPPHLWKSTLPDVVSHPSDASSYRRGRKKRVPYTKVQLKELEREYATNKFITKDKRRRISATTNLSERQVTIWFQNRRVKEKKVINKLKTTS
E3 ubiquitin-protein ligase XIAP (Homo sapiens), sequence (P98170 whole entry, looked up): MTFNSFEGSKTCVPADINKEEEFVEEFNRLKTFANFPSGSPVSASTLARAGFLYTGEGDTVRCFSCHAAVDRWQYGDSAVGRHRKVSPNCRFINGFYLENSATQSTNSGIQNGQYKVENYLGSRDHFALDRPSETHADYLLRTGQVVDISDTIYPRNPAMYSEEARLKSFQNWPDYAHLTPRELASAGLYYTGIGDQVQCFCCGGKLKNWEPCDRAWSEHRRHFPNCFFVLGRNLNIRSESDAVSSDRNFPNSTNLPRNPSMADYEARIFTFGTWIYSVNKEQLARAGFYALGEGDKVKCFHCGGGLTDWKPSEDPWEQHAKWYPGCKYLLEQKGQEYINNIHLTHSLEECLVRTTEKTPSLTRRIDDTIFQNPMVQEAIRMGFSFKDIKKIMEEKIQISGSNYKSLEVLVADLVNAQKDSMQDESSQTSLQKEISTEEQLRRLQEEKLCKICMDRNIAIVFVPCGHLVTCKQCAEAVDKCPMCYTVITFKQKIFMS
Dihydroorotate dehydrogenase (quinone), mitochondrial (Plasmodium falciparum (isolate 3D7)), sequence (Q08210 whole entry, looked up): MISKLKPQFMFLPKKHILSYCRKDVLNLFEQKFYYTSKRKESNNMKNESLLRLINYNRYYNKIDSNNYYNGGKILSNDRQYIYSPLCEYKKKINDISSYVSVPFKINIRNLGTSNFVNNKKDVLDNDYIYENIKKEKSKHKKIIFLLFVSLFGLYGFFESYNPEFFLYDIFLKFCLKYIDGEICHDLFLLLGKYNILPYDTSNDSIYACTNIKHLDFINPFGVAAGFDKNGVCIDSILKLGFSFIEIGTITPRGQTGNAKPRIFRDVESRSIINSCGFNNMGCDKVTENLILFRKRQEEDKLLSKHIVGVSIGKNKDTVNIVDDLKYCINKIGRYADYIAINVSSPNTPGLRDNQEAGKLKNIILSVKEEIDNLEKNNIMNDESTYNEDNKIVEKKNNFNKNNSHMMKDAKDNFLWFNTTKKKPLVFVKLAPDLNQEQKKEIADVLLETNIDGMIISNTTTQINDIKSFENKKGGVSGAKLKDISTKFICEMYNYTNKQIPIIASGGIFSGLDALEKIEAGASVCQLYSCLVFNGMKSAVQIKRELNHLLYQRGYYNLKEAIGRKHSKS

Turning to `CCOC(=O)C[C@H]1[C@H](OC(=O)c2ccccc2-c2ccccc2)[C@@H](NC(=O)c2ccc(-c3ccccc3)cc2)c2cc(OCCCO)ccc2N1C(=O)Cc1ccc(OC)cc1`, the z-score in experiment [1] is -0.235; in experiment [2] it was -0.034 (inactive); in [3], -0.0275 (inactive); in experiment [5], 0.2 (inactive); in [6], -0.28 (inactive); in experiment [7], -0.489 (inactive). The z-score was -0.628 (inactive) in experiment [8]; 0.364 in experiment [9]; 0.561 in experiment [13]; -2.32 (inactive) in experiment [14]; 0.663 (inactive) in experiment [15]; 0.241 (inactive) in [16]. Besides, the composite z-score was -1.29 (inactive) in experiment [4], -0.16 in experiment [10], 0.617 (inactive) in experiment [11] and 0.222 in [12].

Turning to `O=C1C2C=CC(C(O)C#Cc3ccccc3)N(Nc3ccccc3)C2C(=O)N1c1ccccc1` (stereo not given), the z-score in experiment [1] was 0.198; in [2], -3.55 (inactive); in experiment [3], -0.279 (inactive); in experiment [5], 0.875 (inactive); in experiment [6], 0.143 (inactive); in experiment [7], -0.169 (inactive). Moreover, the z-score is -0.143 (inactive) in [8]; 0.0581 in experiment [9]; 0.801 in experiment [13]; -4.05 (inactive) in experiment [14]; -0.0484 (inactive) in experiment [15]; -0.217 (inactive) in experiment [16]. Also, the composite z-score in experiment [4] is -0.766 (inactive); in experiment [10], -0.189; in [11] it was -0.115 (inactive); in [12], 0.176.

Consider `COc1ccc(C(O)C2C=CC3C(=O)N(C)C(=O)C3N2N2CCCCC2)cc1OCc1ccccc1` (stereo not given), for which the z-score in [1] is 1.06; in [2] it was -1.21 (inactive); in [3], 0.0046 (inactive); in experiment [5], 0.779 (inactive); in experiment [6], 1.26 (inactive); in experiment [7], -0.738 (inactive). Besides, the z-score in experiment [8] was -0.811 (inactive); in experiment [9], -2.38; in [13], -0.303; in experiment [14], -4.76 (inactive); in [15], 0.245 (inactive); in experiment [16], -0.0779 (inactive). Further, the composite z-score in experiment [4] is 1.05 (inactive); in [10], -0.0937; in experiment [11] it was -0.001 (inactive); in [12], 0.582.

Regarding `C[C@H]1C2[C@H](Cc3ccccc3)NC(=O)[C@]23C(=O)N[C@H](Cc2ccccc2)C(=O)N[C@@H](Cc2ccccc2)C(=O)NC/C=C\C/C=C/C3[C@@H]2O[C@]12C` (stereo not given in full), the z-score in experiment [1] is -0.204; in experiment [2], -1.79 (inactive); in [3], 1.03 (inactive); in experiment [5] it was -0.234 (inactive); in experiment [6], -0.617 (inactive); in experiment [7], 1.73 (inactive). Moreover, the z-score in experiment [8] is 0.9 (inactive); in [9] it was 0.724; in experiment [13] it was -0.873; in [14] it was -7.06 (inactive); in [15], 0.531 (inactive); in [16] it was 0.375 (inactive). Moreover, the composite z-score was -0.427 (inactive) in experiment [4], 0.306 in experiment [10], -0.157 (inactive) in experiment [11] and -0.564 in experiment [12].

Take `O=C/C=C/c1ccccc1Cl`: the z-score in [1] was 0.965; in experiment [2], -7.23 (inactive); in experiment [3] it was 0.413 (inactive); in experiment [5], -0.227 (inactive); in experiment [6], -1.17 (inactive); in experiment [7], 0.834 (inactive). Further, the z-score in experiment [8] was 0.496 (inactive); in experiment [9], 2.16; in [13], 0.316; in experiment [14], -0.26 (inactive); in [15] it was 0.152 (inactive); in experiment [16] it was 0.0674 (inactive). The composite z-score in [4] is -0.516 (inactive); in [10], -0.0393; in experiment [11], 0.0944 (inactive); in [12] it was -0.264.

Consider `CC1CC/C=C\[C@H]2OC34C=CCN(Cn5nnc6ccccc65)C(=O)[C@H]3N(C(C)CO)C(=O)[C@@H]4C2C(=O)O1` (stereo not given in full), for which the z-score in experiment [1] was 0.142; in experiment [2] it was -0.0496 (inactive); in experiment [3], 0.035 (inactive); in experiment [5], -0.0837 (inactive); in [6] it was 0.472 (inactive); in experiment [7], 0.756 (inactive). For the same molecule, the z-score in experiment [8] was 0.665 (inactive); in [9] it was 0.0911; in [13], 0.189; in experiment [14], -4.29 (inactive); in [15] it was -0.087 (inactive); in experiment [16] it was -0.361 (inactive). Moreover, the composite z-score in experiment [4] was 0.853 (inactive); in experiment [10] it was 0.282; in [11] it was 0.205 (inactive); in experiment [12] it was 0.0783.

For `COC(=O)[C@@]1(Cc2ccccc2)[C@H]2c3cc(C(=O)N4CCCC4)n(CCN4CNCC4=O)c3C[C@H]2CN1C(=O)c1ccccc1`, the z-score in [1] was 0.276; in [2], 0.864 (inactive); in experiment [3], 0.327 (inactive); in experiment [5] it was -0.167 (inactive); in experiment [6], -0.189 (inactive); in experiment [7] it was 0.499 (inactive). Further, the z-score in experiment [8] is -0.321 (inactive); in [9], 0.742; in [13], -1.12; in [14], -5.22 (inactive); in [15] it was 0.421 (inactive); in [16], 0.912 (inactive). The composite z-score in experiment [4] is -0.482 (inactive); in experiment [10] it was 0.414; in experiment [11], 1.12 (inactive); in experiment [12] it was -0.127.

For `CCc1cccc(NC(=O)O[C@H]2[C@H](OC(=O)Nc3ccccc3)[C@@H](OC(=O)Nc3ccccc3)[C@@H](OC)O[C@@H]2CO)c1`, the z-score is -2.9 in experiment [1]; 0.28 (inactive) in experiment [2]; -5.58 (inactive) in experiment [3]; 0.497 (inactive) in [5]; 2.4 (inactive) in experiment [6]; 1.47 (inactive) in [7]. Moreover, the z-score in experiment [8] is 0.711 (inactive); in experiment [9], -4.86; in experiment [13], -2.16; in experiment [14], -5.07 (inactive); in [15] it was -0.235 (inactive); in experiment [16] it was -0.0949 (inactive). Moreover, the composite z-score is 0.189 (inactive) in experiment [4], 0.0153 in [10], 0.652 (inactive) in experiment [11] and 0.886 in [12].

For the molecule `C=CCC(OC(C)=O)[C@@H]1[C@@H](N(Cc2cccc3ccccc23)C(=O)Cc2ccc(F)cc2)c2cc(OCCCO)ccc2N1C(=O)Cc1ccc2ccccc2c1` (stereo not given in full), the z-score in [1] is 0.549; in experiment [2] it was 0.595 (inactive); in experiment [3], 0.295 (inactive); in experiment [5] it was 0.195 (inactive); in experiment [6] it was 0.0764 (inactive); in experiment [7] it was -0.283 (inactive). Besides, the z-score was 0.4 (inactive) in experiment [8]; -1.29 in [9]; -1.17 in [13]; -0.474 (inactive) in experiment [14]; -0.579 (inactive) in [15]; -0.516 (inactive) in experiment [16]. The composite z-score in experiment [4] was -0.373 (inactive); in experiment [10], -0.0332; in experiment [11] it was -0.741 (inactive); in [12] it was 0.57.

With `C=CC[C@]1(C(=O)O)N=C(c2ccc(OCCCO)cc2)O[C@H]1c1ccccc1N=[N+]=[N-]`, the z-score in experiment [1] is 0.912; in experiment [2], -0.761 (inactive); in experiment [3], 0.777 (inactive); in experiment [5] it was -1.1 (inactive); in [6], 1.21 (inactive); in [7], 2.63 (inactive). The z-score was 1.65 (inactive) in experiment [8]; 0.248 in experiment [9]; -1.3 in experiment [13]; -5.25 (inactive) in [14]; -0.0145 (inactive) in experiment [15]; 0.144 (inactive) in experiment [16]. Besides, the composite z-score is 0.589 (inactive) in [4], -0.0095 in [10], 0.718 (inactive) in experiment [11] and -0.519 in experiment [12].
